The values below come from PubChem BioAssay.

This assay relates to Wnt5a (protein binding on small-molecule microarray). The assay can be described thus: Wnt5a binders on small-molecule microarray, primary screen, biophysical, 635/667 nm fluorescence (AID 1142).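 Also: fluorescence read at 667 nm with signal to noise per printed feature.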 The following applies: 635 nm fluorescence, higher = more signal.
As for `CO[C@H]1O[C@H](CO)[C@@H](OC(=O)Nc2ccccc2)[C@@H]2OC(=O)[C@H](Cc3ccccc3)C/C=C/C[C@@H](Cc3ccccc3)C(=O)O[C@@H]12`, the composite z-score was found to be 0.399. `CCCCC(=C=CC[C@@H](O)c1ccc(OCCO)cc1)C[C@@H](O)c1ccccn1`: the composite z-score was 0.158. To `C=CCC(OC(C)=O)[C@@H]1[C@@H](N(Cc2cccc3ccccc23)C(=O)c2ccc(-c3ccccc3)cc2)c2cc(OCCCO)ccc2N1C(=O)c1ccc2ccccc2n1` (stereo not given in full) belongs -0.133. To `COCCOC(=O)N1C(=O)[C@@]2(c3cc(C#CC4(O)CCCCCC4)ccc31)[C@H](c1ccc(OCCO)cc1)N1[C@H](c3ccccc3)[C@H](c3ccccc3)OC(=O)[C@H]1[C@@H]2C(N)=O` belongs 0.437.

For `COc1ccc([Si](C)(C)[C@H]2[C@H](CCO)O[C@@]3(C(=O)N(Cc4ccc(N5CCOC5=O)cc4)c4ccccc43)[C@@H]2C)cc1`, the composite z-score is -0.159.

The compound `Cc1c(-c2ccc(-c3ccc(Cl)c(Cl)c3)o2)nc(-c2ccccc2)c2c1CO[Si]2(C(C)C)C(C)C` displayed a composite z-score of -0.0882.

With `O=C1OCCC=C[C@H]2OC34C=CCN(CCN5CCOCC5)C(=O)[C@H]3N(CCCO)C(=O)[C@@H]4C12` (stereo not given in full), the composite z-score is -0.543. To `COC(=O)[C@@]1(Cc2ccc(F)cc2)[C@H]2c3cc(C(=O)N(C)C)n(CCO)c3C[C@H]2CN1C(=O)c1ccccc1` belongs -0.0929; to `CC(C)C[C@H]1NC(=O)[C@@H](C)NC(=O)[C@@]23C(=O)N[C@@H](Cc4ccccc4)C2[C@H](C)[C@@]2(C)O[C@H]2C3/C=C/C/C=C\CNC1=O` (stereo not given in full), -0.134; to `N#Cc1ccc(C(O)C2C=CC3C(=O)N(c4ccccc4)C(=O)C3N2Nc2ccc([N+](=O)[O-])cc2)cc1` (stereo not given), 0.488.
